Data reported in PubChem BioAssay (EPA / NIEHS).
Records with an inconclusive call do not appear. Activity calls are given as the source filed them. How the source made its calls: active means hit-call score of the fitted dose curve at least 0.9, where 1 is the maximum; inconclusive means response in the unintended direction; inactive means score below 0.9.

Read-out: Broad substrate specificity ATP-binding cassette transporter ABCG2 (Homo sapiens) (UniProt Q9UNQ0)
Assay: CLD_ABCG2_6hr: CellzDirect (CLD) Gene Expression Assay for ABC Transporter (ABCG2) at 6 hours (AID 2283660)
Experimental: CLD_6hr is a cell-based, multiplexed-readout assay that uses hepatocyte, a human liver primary cell, with measurements taken at 6 hours after chemical dosing in a 96-well plate.CLD_ABCG2_6hr is one of 16 assay component(s) measured or calculated from the CLD_6hr assay. It is designed to make measurements of mRNA induction, a form of inducible reporter, as detected with chemiluminescence signals by Quantitative Nuclease Protection Assay (qNPA) technology.Data from the assay component CLD_ABCG2_6hr was analyzed at the endpoint, CLD_ABCG2_6hr, in the positive analysis fitting direction relative to DMSO as the negative control and baseline of activity. Using a type of inducible reporter, gain-of-signal activity can be used to understand changes in the reporter gene as they relate to the gene ABCG2. Furthermore, this assay endpoint can be referred to as a primary readout. To generalize the intended target to other relatable targets, this assay endpoint is annotated to the transporter intended target family, where subfamily is ABC transporter.
Human hepatocyte cultures were treated daily for two consecutive days with fresh dosing solutions containing appropriate concentrations of the 320 ToxCast chemicals (chemical identities were blinded to CellzDirect and other ToxCast collaborators), vehicle control (0.2% DMSO), and positive control inducers as summarized in Table 1. Due to the large number of treatment groups and chemicals examined, the ToxCast chemicals were divided into two groups (spanning two independent cultures of hepatocytes from separate donor preparations (Hu778: ToxCast plates 1 and 2; Hu776: ToxCast plates 3 and 4). Each preparation of human hepatocyte cultures was treated with respective vehicle control, medium only control, set of six positive controls/reference chemicals for the five hepatic receptor pathways, and a subset of eight of the ToxCast chemicals (indoxacarb, pyrithiobac-sodium, norflurazon, cyhalofop-butyl, methomyl, thiram, acetochlor, and propiconazole). These replicate data, coupled with internal replicates designed within the blinded ToxCast chemical library, provided additional data to evaluate interindividual differences between hepatocyte preparations and their potential impact on chemical profiles.Cell morphology and integrity were evaluated using phase-contrast microscopy as an indicator of hepatocyte cell health (Tyson & Green, 1987). Cultures for each treatment group (i.e., media, vehicle [0.2% DMSO], positive control inducers [multiple concentrations], and the ToxCast chemicals [multiple concentrations]) were observed and cell morphology was assessed relative to vehicle control cultures at each harvest time point (0, 6, 24, or 48 h). […] Images were evaluated at the conclusion of the study to assess changes in cell integrity and account for the effects of chemical exposure on uncharacteristic changes in concentration-dependent gene expression profiles. The results from these determinations of apparent cytotoxicity were annotated (yes/no) alongside the corresponding qNPA data for reference.At the conclusion of each treatment period, hepatocyte cultures (96-well) were washed with 1 volume of HBSS, lysed by addition of 25 ul ArrayPlate lysis buffer (HTG, Tucson, AZ), and 70 ul/well of Denaturation Oil, denatured by incubation at 95C for 10 min, and frozen at approximately -70C until analysis by nuclease protection assay (qNPA) (Roberts et al., 2007). For qNPA analysis, cell lysates were thawed at 50C for approximately 30 min, qNPA probes were added, and samples were incubated at 95C for 10 min to begin the detection process by denaturing the target RNA, dissociating the duplexes and secondary structure hybridization. At the conclusion of the hybridization period, S1 nuclease reagent was added to each sample to digest all nonprotected nucleotides at 50C for 60-90 min. […]

Broad substrate specificity ATP-binding cassette transporter ABCG2 (Homo sapiens), sequence (Q9UNQ0 whole entry, looked up): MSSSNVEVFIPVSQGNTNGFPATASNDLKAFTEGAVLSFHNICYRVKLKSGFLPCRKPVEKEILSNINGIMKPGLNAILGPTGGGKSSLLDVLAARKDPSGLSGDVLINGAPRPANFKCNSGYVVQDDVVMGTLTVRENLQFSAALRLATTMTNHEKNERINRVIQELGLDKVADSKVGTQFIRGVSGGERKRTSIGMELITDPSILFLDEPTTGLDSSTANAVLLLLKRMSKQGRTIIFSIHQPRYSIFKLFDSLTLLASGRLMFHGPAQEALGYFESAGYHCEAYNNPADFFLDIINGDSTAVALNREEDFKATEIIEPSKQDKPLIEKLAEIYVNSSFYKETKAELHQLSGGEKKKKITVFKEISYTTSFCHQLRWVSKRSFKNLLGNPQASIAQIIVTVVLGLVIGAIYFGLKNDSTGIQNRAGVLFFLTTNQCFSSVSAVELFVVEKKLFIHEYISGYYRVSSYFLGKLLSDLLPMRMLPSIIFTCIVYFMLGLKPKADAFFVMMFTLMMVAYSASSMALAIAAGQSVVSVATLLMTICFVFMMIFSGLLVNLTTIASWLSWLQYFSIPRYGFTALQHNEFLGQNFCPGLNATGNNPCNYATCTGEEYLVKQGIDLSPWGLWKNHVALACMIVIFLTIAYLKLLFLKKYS

**Q.** With CCCCOC(=O)[C@@H](C)Oc1ccc(Oc2ccc(C(F)(F)F)cn2)cc1 as the compound, how does the outcome read?
**A.** inactive

**Q.** With CCCOC(=O)c1ccc(C(=O)OCCC)nc1 as the compound, how does the outcome read?
**A.** inactive

**Q.** How did the outcome turn out when CCCCCCC(C)OC(=O)COc1nc(F)c(Cl)c(N)c1Cl (centres undefined) was run?
**A.** inactive

**Q.** For CCOC(=O)C(C)Oc1ccc(Oc2cnc3cc(Cl)ccc3n2)cc1 (centres undefined), which outcome is on record?
**A.** inactive

**Q.** For CCCCOCCOCCOCc1cc2c(cc1CCC)OCO2, which outcome is on record?
**A.** inactive

**Q.** C#CCOC(=O)[C@@H](C)Oc1ccc(Oc2ncc(Cl)cc2F)cc1 was tested. Which outcome did it give?
**A.** inactive

**Q.** How did the outcome turn out when CCCCCOC(=O)COc1cc(N2C(=O)C3=C(CCCC3)C2=O)c(F)cc1Cl was run?
**A.** inactive

**Q.** CCCOC(=O)NCCCN(C)C was tested. Which outcome did it give?
**A.** inactive

**Q.** For CCCN(CCC)C(=O)SCC, which outcome is on record?
**A.** inactive

**Q.** How did the outcome turn out when Cc1nn(C)c(Oc2ccccc2)c1C=NOCc1ccc(C(=O)OC(C)(C)C)cc1 was run?
**A.** inactive

**Q.** Which outcome does the source give for N#CSCSc1nc2ccccc2s1 here?
**A.** inactive

**Q.** For CCOC(=O)[C@H](C)Oc1ccc(Oc2nc3ccc(Cl)cc3o2)cc1, which outcome is on record?
**A.** inactive

**Q.** How did the outcome turn out when CCCCC(CC)COC(=O)c1ccccc1C(=O)O (centres undefined) was run?
**A.** inactive

**Q.** COC(=O)c1cccc(C)c1S(=O)(=O)NC(=O)Nc1nc(OCC(F)(F)F)nc(N(C)C)n1 was tested. Which outcome did it give?
**A.** inactive

**Q.** How did the outcome turn out when COCCO was run?
**A.** inactive

**Q.** Which outcome does the source give for O=C(Nc1ccc([N+](=O)[O-])cc1Cl)c1cc(Cl)ccc1O here?
**A.** inactive

**Q.** How did the outcome turn out when CCN(CC)C(=O)c1cccc(C)c1 was run?
**A.** inactive

**Q.** For S=C(S)NCCNC(=S)S.[Mn+2].[S-]C([S-])=NCCN=C([S-])[S-].[Zn+2], which outcome is on record?
**A.** inactive

**Q.** CCSC(=O)N(CC(C)C)CC(C)C was tested. Which outcome did it give?
**A.** inactive

**Q.** Which outcome does the source give for COC(=O)c1ccccc1C(=O)O here?
**A.** inactive

**Q.** With CC(C)(C)[C@@H](O)[C@@H](Cc1ccc(Cl)cc1)n1cncn1 as the compound, how does the outcome read?
**A.** inactive

**Q.** How did the outcome turn out when COC(=O)c1ccc(I)cc1S(=O)(=O)NC(=O)Nc1nc(C)nc(OC)n1 was run?
**A.** inactive

**Q.** COC(=O)CSc1cc(N=c2sc(=O)n3n2CCCC3)c(F)cc1Cl was tested. Which outcome did it give?
**A.** inactive

**Q.** How did the outcome turn out when OB(O)O was run?
**A.** inactive

**Q.** Which outcome does the source give for CC1(C)C(C=C(Cl)Cl)C1C(=O)OCc1cccc(Oc2ccccc2)c1 (centres undefined) here?
**A.** inactive

**Q.** CCC(O)=C1C(=O)CC(C(=O)O)CC1=O (centres undefined) was tested. Which outcome did it give?
**A.** inactive

**Q.** How did the outcome turn out when c1ccc(Nc2ccccc2)cc1 was run?
**A.** inactive

**Q.** How did the outcome turn out when COC(=O)c1c(Cl)nn(C)c1S(=O)(=O)NC(=O)Nc1nc(OC)cc(OC)n1 was run?
**A.** inactive

**Q.** For O=C(O)C1(C(=O)Nc2ccc(Cl)cc2Cl)CC1, which outcome is on record?
**A.** inactive

**Q.** For CCNc1nc(N)nc(Cl)n1, which outcome is on record?
**A.** inactive

**Q.** CCCCC(CC)CN1C(=O)C2C3C=CC(C3)C2C1=O (centres undefined) was tested. Which outcome did it give?
**A.** inactive

**Q.** For CCC(C)OC(=O)N1CCCCC1CCO (centres undefined), which outcome is on record?
**A.** inactive

**Q.** With C=CCOC(Cn1ccnc1)c1ccc(Cl)cc1Cl (centres undefined) as the compound, how does the outcome read?
**A.** inactive

**Q.** Which outcome does the source give for CC(C)(c1ccc(O)cc1)c1ccc(O)cc1 here?
**A.** inactive
